Source: PubChem BioAssay (NCI)
Compounds without any hit were thinned out: in the full panel of roughly 83,000, 20% have a hit.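 A percent growth of 40 corresponds to 60% growth inhibition; 0 means no net growth; -100 means all cells died. Active threshold: below 10.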 Unmarked numbers belong to inactive results. Calls of active or inactive are those of the source.

Test system: MDA-MB-468 breast
Assay: NCI-60 one-dose screen, 48 h (100 = growth as untreated, 0 = no growth, -100 = all killed)
Conditions: 10 µM unless noted

Compound	growth
CCOC(=O)c1cnc2ccc(Br)cc2c1Nc1cccc(S(N)(=O)=O)c1	106%
COc1ccc(NC(=O)c2ccc3c(c2)nc(-c2ccc(Cl)cc2)n3-c2cc(C(C)(C)C)[nH]n2)cc1	87.5%
CCCNC(=O)c1ccc(S(N)(=O)=O)cc1	82.1%
CCOC(=O)C(=CNc1ccccc1[N+](=O)[O-])C(=O)OCC	86%
NS(=O)(=O)c1ccc(N=Nc2c(O)n(Cc3ccccc3)c3ccc(Cl)cc23)cc1	83.3%
Cc1ccc(C)c(NC(=O)c2sc3c(=O)[nH]cnc3c2C)c1	67.2%
O=C(Nc1cccc(-c2cccc(F)c2)c1)C1CCN(Cc2cccc3cccnc23)CC1	22.6%
NC(N)=N/N=C/c1ccc([N+](=O)[O-])cc1	85.5%
O=C(Nc1ccncc1)C(=O)c1cn(S(=O)(=O)c2cccc(F)c2)c2ccccc12	12%
C=C1c2c(C)nn(-c3ccc(C#CCOC4OC(CO)C(O)C(O)C4O)cc3)c2N(C)C23C[C@H]1C1(C)c4c(C)nn(-c5ccc(C#CCOC6OC(CO)C(O)C(O)C6O)cc5)c4N(C)C(C)(C[C@H]12)C3 (some centres undefined)	-16.4% (active)
Cc1sc2nc(N3CCCCC3)[nH]c(=O)c2c1C	96.6%
CC(C)C(=O)Nc1ncc(C(=O)NCCN(Cc2ccccc2)C(=O)c2ccc(S(=O)(=O)Nc3ccccc3)cc2)s1	80.3%
CC(=O)c1ccc(NC(=O)CSc2nnc(-c3cc(-c4ccc(Cl)cc4)nc4ccccc34)o2)cc1	115%
C[C@@H](O)[C@H]1C(=O)N2C(C(=O)O)=C(SC3CN[C@H](C(=O)N(C)C)C3)[C@H](C)[C@H]12 (some centres undefined)	100%
COc1cc2nc(NC3CCC3)nc(NC3CCN(C(C)C)CC3)c2cc1OC	16.5%
COc1ccc(NC(=O)CSc2nnc(-c3ccc4nc(-c5ccccc5)[nH]c4c3)o2)cc1	95.5%
Cn1c(=O)c2c(nc(Br)n2CCC(=O)Nc2ccc(F)cc2)n(C)c1=O	113%
O=C1CCc2c(sc3[nH]c(=S)n(-c4ccc(OC(F)(F)F)cc4)c(=O)c23)C1	-4.6% (active)
Cn1cc(C(=O)c2nc(-c3c[nH]c4ccccc34)no2)c2cc(F)ccc21	63%
COc1cc(/C=C/c2cc(/C=C/c3ccc(O)c(OC)c3)n(C(=O)Nc3ccc(F)cc3)n2)ccc1O	-14.6% (active)

Compound	growth
CCCCCCCCCCCC[n+]1ccc(CCCCCCCCC)cc1	-53.8% (active)
Cc1nc(Nc2cn[nH]c2C(=O)Nc2ccc(CN3CCN(C)CC3)cc2)c2ccsc2n1	104%
NC1=NC(c2ccccc2)C2=C(N1)/C(=C/c1ccccc1)CCC2 (centres undefined)	89.6%
CS(=O)c1nccc(-c2c(-c3ccc(F)c(OCCc4ccccc4)c3)nc3sccn23)n1 (centres undefined)	-39.4% (active)
COC(=O)[C@]12CC[C@@H](C)[C@H](C)[C@@H]1C1=CC[C@@H]3[C@@](C)(CC#N)C4=C(C[C@@]3(C)[C@]1(C)CC2)OC[C@]4(C)C=O	-83% (active)
Cn1ccnc1C(=O)/C=C/c1ccc(NC(=O)Nc2ccccc2)cc1	-45.8% (active)
Nc1ncnc2c1ncn2C1(CO)OCC(O)C(O)C1O (centres undefined)	108%
O=C(Nc1ccc(Cl)cc1)C1=NCCCCN1	111%
Oc1ccccc1-c1nnc(Cn2c(Cc3cccc4ccccc34)nc3ccccc32)o1	105%
Cc1ccc(-c2nc(N3CCCNCC3)c3oc(-c4ccc(C)cc4)nc3n2)cc1	5.4% (active)
OCC(CO)(CCl)CCl	107%
CC(=O)OC[Si](C)(C)c1ccccc1	95.3%
Cc1ccc(-c2cc3nc(-c4ccccc4)nc(C(Cl)Cl)n3n2)cc1	-61.4% (active)
Clc1nc(-c2cccnc2)nc2sc3c(c12)CCCCCC3	95.1%
COc1ccc(/C=C/C(=O)c2c(O)c(C)c(O)c3c2OC2=CC(O)=C(C(C)=O)C(=O)[C@]23C)cc1	-40.1% (active)
CCCCCCCCCCCC1=NC(C)(C)CN1C(C)C	-1.36% (active)
Cc1[nH]n(-c2cccc(Cl)c2)c(=O)c1/C=C1\C=Nc2ccc(Br)cc21	35.7%
CN(C)CCCN(CCC1CCCCC1)CCC1CCCCC1	-35.4% (active)
COc1ccc(C2C3=C(COC3=O)N(CCO)c3cc4c(cc32)OCCO4)cc1OC (centres undefined)	-32.1% (active)
